Among all 290,000 compounds or so, about 490 (0.17%) were called active. No stated cut-off is given here; in the data, active means inhibition above about 37%; inactive means the rest. This excerpt belongs to a sample that is enriched for actives.
Assay: DNA intercalator displacement agents – biochemical, FID fluorescence, artefact control for HCV NS3 helicase inhibitor project, primary screen (AID 1845);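 further: 0% = vehicle and 100% = reference compound; higher means more ethidium bromide displaced from hairpin DNA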
Conditions: DNA fluorescent intercalator displacement, at 7.9 µM, stronger effect = higher value

Structure (SMILES) | inhibition
CCN(CC(=O)NCc1cccs1)C(=O)c1cccc(S(=O)(=O)Nc2ccccc2OC)c1 | -11.7% (inactive)
COc1ccc(CC(=O)N/N=C(\C)c2ccccn2)cc1 | -6.95% (inactive)
CCN(CC)CCOc1ccc2c(c1)C(=NNC(=O)c1ccccn1)c1cc(OCCN(CC)CC)ccc1-2 | 98.8% (active)
COc1ccc(S(=O)(=O)NNC(=O)Nc2ccc(C)cc2)c(OC)c1 | -10.4% (inactive)
C=CCOc1ccc(/C=C/C(=O)OCC(=O)NC2CCCCCC2)cc1 | -19.4% (inactive)
Cc1cccc(OCC(O)Cn2c(=N)n(CCN3CCOCC3)c3ccccc32)c1 (centres undefined) | 18.2% (inactive)
COc1ccc(OC)c(NC(=O)CN(Cc2ccc(Cl)cc2)S(C)(=O)=O)c1 | -26.1% (inactive)
O=C(O)c1ccc2c(=O)n3c(nc2c1)/C(=C/c1ccc(Cl)c([N+](=O)[O-])c1)CC3 | -14.2% (inactive)
C#CCOCCOCCOCCNc1nc(N2CCN(C(=O)[C@H](CCC(=O)O)n3cc(C(N)CO)nn3)CC2)nc(N2CCN(C(=O)[C@H](Cc3ccc(O)cc3)n3cc(C(N)[C@H](C)CC)nn3)CC2)n1 (some centres undefined) | 6.75% (inactive)
Cc1cc(=O)[nH]c(Nc2cccc(Br)c2)n1 | -6.32% (inactive)
COCCCN1C(=O)C(=O)/C(=C(/O)c2ccc(S(=O)(=O)N3CCOCC3)cc2)C1c1ccc(F)cc1 (centres undefined) | -50.7% (inactive)
O=C(CCN1C(=O)[C@H]2CC=CC[C@H]2C1=O)NCc1nc(-c2ccccc2)no1 | -33.7% (inactive)
NS(=O)(=O)c1ccc2nc(NC(=O)CS(=O)(=O)c3ccc(F)cc3)sc2c1 | -3.98% (inactive)
O=C(NCCN1CCOCC1)c1ccc(/C=C2\Sc3ccccc3N(Cc3ccc(F)cc3)C2=O)cc1 | 0.94% (inactive)
COc1ccc(C(=O)N2CCCCC2C(=O)Nc2ccc(-n3nc(C)cc3C)cc2)o1 (centres undefined) | -43.5% (inactive)
Clc1cc(NC2CCCCC2)ncn1 | -15.2% (inactive)
CCOC(OCC)c1ccc(/C=C\c2nccc(N)n2)cc1 | -11.1% (inactive)
CCN1CCN(c2ccc(S(=O)(=O)N3CCCCC3)cc2NC(=O)Cc2c(Cl)cccc2Cl)CC1 | 24.2% (inactive)
Cc1cc(O)c(C(=O)/C=C/c2c(F)c(F)c(F)c(F)c2F)c(=O)o1 | -15.9% (inactive)
COc1ccc(N2CCN(CCNC(=O)Nc3cc(Cl)ccc3Cl)CC2)cc1 | 21% (inactive)
CC(=O)c1cc(CN2CCC(n3nccc3NC(=O)c3ccccc3Cl)CC2)cs1 | -5.43% (inactive)
Cc1ccc(S(=O)(=O)N(C)C)cc1NC(=O)C1Cc2ccccc2CN1C(=O)c1ccco1 (centres undefined) | -29.3% (inactive)
CC(C)(C)c1ccc(/C=C/C(=O)NCCCn2ccnc2)cc1 | 4.7% (inactive)

Structure (SMILES) | inhibition
CCCCCC1CC(COc2ccccc2)OC1=O (centres undefined) | -26.6% (inactive)
COC(=O)C1(C)NC(c2ccc(F)cc2)C2C(=O)N(c3ccccc3)C(=O)C21 (centres undefined) | 0.11% (inactive)
Cc1ccn(CCC(=O)N2c3ccccc3CC2C)n1 (centres undefined) | -9.3% (inactive)
CC(NC(=O)CNC(=O)Cc1cccc2ccccc12)c1ccc(S(N)(=O)=O)cc1 (centres undefined) | -27.1% (inactive)
O=C(c1cc(S(=O)(=O)N2CCOCC2)ccc1Cl)N1CCOCC1 | -0.42% (inactive)
COc1ccc(OC)c(C(C)NC(=S)Nc2ccc(S(=O)(=O)Nc3ncccn3)cc2)c1 (centres undefined) | -59.4% (inactive)
O=C(/C=C/c1ccc([N+](=O)[O-])o1)NNC(=O)c1ccc(F)cc1 | -4.43% (inactive)
Cc1c(Cl)cccc1NC(=O)NCCCN1CCCC1=O | -5.46% (inactive)
O=C1C(=O)N(CCN2CCOCC2)C(c2cccc(Cl)c2)/C1=C(/O)c1ccc2c(c1)OCO2 (centres undefined) | -31.7% (inactive)
COc1ccccc1NC(=O)C(C)OC(=O)CC1CCCC1 (centres undefined) | -26.3% (inactive)
COc1ccc(NC(=O)CSc2nc3ccccc3c(=O)n2C)cc1 | -13.4% (inactive)
C#CCOCCOCCOCCNc1nc(N2CCN(C(=O)[C@H](CCCCN)n3cc([C@@H](N)C(C)CC)nn3)CC2)nc(N2CCN(C(=O)[C@H](Cc3ccc(O)cc3)n3cc([C@@H](N)C(C)CC)nn3)CC2)n1 (some centres undefined) | 55.6% (active)
COC(=O)c1c(NC(=O)C(=O)N2CCCCC2)sc2c1CC(C)(C)OC2 | -42.8% (inactive)
C=CCN(Cc1nc(-c2cc(OC)c3c(c2)OCO3)oc1C)C1CCS(=O)(=O)C1 (centres undefined) | -27.8% (inactive)
CCN(CC(=O)Nc1ccccc1OC)C(=O)Cn1cnc2ccccc2c1=O | -5.22% (inactive)
O=C(Nc1ccccc1)c1ccc2c(c1)OCCCO2 | -4.42% (inactive)
O=C(Cc1ccc(Cl)cc1)NC1CCS(=O)(=O)C1 (centres undefined) | -2.95% (inactive)
COc1ccc(CSc2nnnn2-c2ccc(O)cc2)cc1F | -6.37% (inactive)
CC(C)C[C@@H](COc1ccccc1)N1CCN(CC(C)C)CCC1=O | -13.2% (inactive)
COc1ccc(N2CCN(S(=O)(=O)c3cc(Br)cnc3N)CC2)cc1 | -2.88% (inactive)
COc1ccc2cc(C(=O)C3CCCN(C(=O)c4sc(C)nc4C)C3)ccc2c1 (centres undefined) | -47.1% (inactive)
CCC1CCCCN1CCCNC(=O)Cn1nc(-c2ccccc2)ccc1=O (centres undefined) | 0.11% (inactive)
COc1ccc(NC(=O)CN2C(=O)COc3ccc(S(=O)(=O)N4CCOCC4)cc32)c(OC)c1 | -13.3% (inactive)

Structure (SMILES) | inhibition
CC(C)C[C@H](NC(=O)C1CCC(CNC(=O)[C@@H]2CCCN2C(=O)OC(C)(C)C)CC1)C(=O)O (some centres undefined) | -30.2% (inactive)
CN(CC(=O)Nc1c(Cl)cccc1Cl)C(=O)CNC(=O)C1CCCCC1 | -9.61% (inactive)
O=C(CNC(=O)[C@@H]1Cc2ccccc2CN1)NC1CCCCC1 | 0.62% (inactive)
C/C(=N/OC(=O)c1ccc(Br)cc1)c1ccc(C)cc1 | -5.35% (inactive)
Cc1cc(-c2nnc(CCC(=O)NC(c3ccccc3)c3ccccc3)o2)no1 | -7.1% (inactive)
Cc1cc([N+](=O)[O-])ccc1NC(=O)c1ccc(NC(=O)C(C)C)cc1 | -1.34% (inactive)
CC1CC(C)CN(CCCNC(=O)Cn2ncc3c([nH]c4ccccc43)c2=O)C1 (centres undefined) | 5.73% (inactive)
CN1C(=O)/C(=C/c2ccc(C(=O)NC3CCCC3)cc2)Oc2ccccc21 | 1.1% (inactive)
CC(=N\NC(=O)c1cc(Br)ccc1O)/C(=N/O)C(=O)Nc1ccccc1 | -11.2% (inactive)
COc1ccc(CC(=O)Nc2cc(S(=O)(=O)N3CCCCC3)ccc2N2CCN(C)CC2)cc1 | 39.2% (active)
Cc1ccccc1OCC(=O)Nc1nnc(S(=O)(=O)N2CCCC2)s1 | -35.4% (inactive)
O=S(=O)(NCC1CC1)c1ccc(F)c(Cl)c1 | -2.55% (inactive)
O=C(Nc1ccc([N+](=O)[O-])cc1)OCCc1ccccn1 | 5.74% (inactive)
O=C(CCN1CCCO1)N1CCCC(N2CCN(c3cccc(C(F)(F)F)c3)CC2)C1 (centres undefined) | -34.6% (inactive)
CCc1ccc(NC(=O)COC(=O)c2cccs2)cc1 | -15% (inactive)
NC(=O)c1cc(S(=O)(=O)NCCCc2ccco2)cs1 | -3.13% (inactive)
COc1ccc(-c2noc(CCCC(=O)NC3CCCC3)n2)cc1OC | -34.4% (inactive)
Cc1nnc(SCC(=O)N2c3ccccc3C(C)(c3ccc(Cl)cc3)CC2(C)C)s1 (centres undefined) | -27.2% (inactive)
COc1ccc(/C=C2\SC(=O)N(CCC(=O)NC3CCS(=O)(=O)C3)C2=O)cc1 (centres undefined) | -25.1% (inactive)
Cc1cnc(C)c(N2CCN(C(=O)C3CCC(=O)N(CCc4cccc(F)c4)C3)CC2)n1 (centres undefined) | -38.6% (inactive)
CC(C)[C@@H](NC(=O)OC(C)(C)C)C(=O)NCC1CCC(C(=O)N[C@@H](Cc2ccccc2)C(=O)O)CC1 (some centres undefined) | -37.5% (inactive)
CCOc1ccc(NC(=O)C(C)N2C(=O)c3ccccc3C2=O)cc1 (centres undefined) | -4.96% (inactive)
O=CN1CCN(C(=O)c2ccc3c(c2)OCO3)CC1 | -1.4% (inactive)

Structure (SMILES) | inhibition
CC1CN(C(=O)CCC(=O)NC2CCN(Cc3ccccc3)CC2)c2ccccc2O1 (centres undefined) | 2.82% (inactive)
O=C(c1ccc[nH]c1=S)N1CCN(S(=O)(=O)c2ccc(Br)cc2Cl)CC1 | -16.3% (inactive)
Cc1ccc(C(C)C)c(OCCSc2nc3ccccc3n2CC(=O)O)c1 | -11.6% (inactive)
O=C1c2ccccc2C(=O)c2c1cccc2N1CCN(CCO)CC1 | 53.2% (active)
CC[n+]1cc(C)ccc1/C=C/c1ccc(N(C)C)cc1 | -33.2% (inactive)
Cn1ccc(=Nc2ccc(NC(=O)c3ccc(N=c4ccn(C)c5ccc([N+](=O)[O-])cc45)cc3)cc2)cc1 | 99% (active)
CCC1CCCCN1CCCNC(=O)C1CCC(Cn2c(=O)[nH]c3ccccc3c2=O)CC1 (centres undefined) | 2.92% (inactive)
COc1cccc(NC(=O)N2C3CCCC2CC(NC(C)=O)C3)c1 (centres undefined) | -3.46% (inactive)
O=C(NC1CCCCC1)C1CCC(CNS(=O)(=O)c2ccccc2)CC1 (centres undefined) | -36.5% (inactive)
Cn1c(=O)n(C)c2cc(S(=O)(=O)Nc3ccc(F)cc3)ccc21 | -0.97% (inactive)
O=C(N/N=C/c1ccc(OCC2COCCO2)cc1)c1ccc(Br)cc1 (centres undefined) | -19.9% (inactive)
O=C(O)CC(c1ccccc1F)N1Cc2ccccc2C1=O (centres undefined) | -5.32% (inactive)
CC(=O)c1ccc(NC(=O)c2sc3nc4n(c(=O)c3c2C)CCCCC4)cc1 | -25.9% (inactive)
CS(=O)(=O)N(CC(=O)N/N=C/c1ccccn1)c1ccc(Oc2ccccc2)cc1 | -33.5% (inactive)
Cn1c(=O)c2ccccc2n(CC(=O)Nc2ccc3c(c2)OCCO3)c1=O | -7.1% (inactive)
Cc1cc(C)c2c(n1)nn1c(N3CCOCC3)cc(C)nc21 | -11.1% (inactive)
Cn1c(=N)n(CC(O)c2ccccc2)c2ccccc21 (centres undefined) | 2.17% (inactive)
COC(=O)c1ccc(/C=N/NC(=O)C(=O)N2CCCCCC2)cc1 | -24.6% (inactive)
O=C(/C=C/c1ccco1)NC(=S)Nc1ccccc1Br | -8.41% (inactive)
Cc1cccc(NC(=O)CCN2CC(C)CC(C)C2)c1 (centres undefined) | 6.82% (inactive)
